Values joined by “and” are separate entries in the source; they are usually repeats but may differ in a detail not shown here. Identical values can stand only once. The campaign covered roughly 430,000 compounds. About 2,600 (0.6%) were called active. No stated cut-off is given here; in the data, active means inhibition mostly above about 37% (no sharp cut-off); inactive means mostly below about 20%. What follows is part of a selection rich in actives, with near analogues and random picks from the rest.
The compounds below were run on PriA–SSB C-terminal tail interaction (Klebsiella pneumoniae) (assay: blocks PriA binding to SSB C-terminal tail, primary screen, biochemical, AlphaScreen (AID 1272365;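 further: plate controls were negative control peptide for no effect and reference peptide for full effect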)). Conditions: AlphaScreen SSBct-PriA binding, biotinylated peptide; at 33 µM, stronger effect = higher value.

Row | SMILES | inhibition
1 | NC(=O)C1CCN(C(=O)N[C@H]2CC(=O)N(c3ccc(F)cc3)C2)CC1 | 2% (inactive)
2 | CC(C)c1cc(=O)n(CC(=O)Nc2ccccc2C#N)cn1 | -2% (inactive)
3 | COc1ccc(C(=O)NN=C(c2ccccc2)c2ccccn2)cc1 | -7.73% (inactive)
4 | COc1cc(OC)c2ccc(=O)oc2c1C(CCN1CCN(c2ccccc2)CC1)c1ccc2c(c1)OCO2 (stereo not drawn) | 41.6% (active)
5 | COc1ccc(CC2(C)OC(c3ccc(C(C)(C)C)cc3)=NN2C(C)=O)cc1 (stereo not drawn) | 62.5% (active)
6 | Cc1csc(OCC(=O)Nc2ccc(C)c(C)c2)n1 | -9.32% (inactive)
7 | FC(F)Sc1ccc(-c2csc(Nc3ccccc3)n2)cc1 | -4% (inactive)
8 | CCC(=O)Nc1ccc(-c2nc3ccccc3o2)cc1 | -11% (inactive)
9 | Cc1ccc(C=NNC(=O)c2cccc(S(=O)(=O)Nc3cccc(Cl)c3)c2)o1 | -6.77% (inactive)
10 | Cc1oc(-c2ccc(Cl)cc2)cc1C(=O)Nc1ccc(S(N)(=O)=O)cc1 | -10% (inactive)
11 | Cc1cccc(-n2cc(-c3ccccc3)c3c(Nc4ccc(Oc5ccc(Cl)cc5)cc4)ncnc32)c1 | -17% (inactive)
12 | COc1ccc(-c2cnc(SCC(=O)Nc3nccs3)n2-c2cccc(Cl)c2)cc1 | -6% (inactive)
13 | O=C(Cc1csc(Nc2ccc(OC(F)(F)F)cc2)n1)NCc1ccco1 | -4% (inactive)
14 | COc1ccc(OC)c(Nc2nc(CC(=O)N3CCN(c4ncccn4)CC3)cs2)c1 | 19% (active)
15 | CCCCC[n+]1ccn(C2=C([O-])c3ccccc3C(=O)C2=NS(=O)(=O)c2ccccc2)c1 | -14.3% (inactive)
16 | CC1CCN(c2nc(-c3ccccn3)nc3ccccc23)CC1 | 102% (active)
17 | O=S(=O)(Cc1ccccc1)N1CCN(c2cc(-n3cccc3)ncn2)CC1 | 6% (inactive)
18 | COc1ccc(OC)c(Nc2nc(CC(=O)Nc3nc4ccccc4s3)cs2)c1 | 38% (active)
19 | COc1ccc(CCS(=O)(=O)NCC(=O)N2CCOC(c3ccccc3)C2)cc1 (stereo not drawn) | 2% (inactive)
20 | O=C(COc1ccccc1)N1CCN(c2ccc(-c3ccco3)nn2)CC1 | -12% (inactive)
21 | Cc1cccc(CCNS(=O)(=O)c2ccc3c(c2)NC(=O)CO3)c1 | 1.31% (inactive)
22 | C=CCOc1ccc(C(O)=C2C(=O)C(=O)N(CCOC)C2c2cccnc2)cc1 (stereo not drawn) | 0.46% (inactive)
23 | O=C(c1ccc(N2CCCCC2)nn1)N(Cc1ccccc1)c1ccccn1 | -19% (inactive)
24 | O=C(Nc1ccccc1)N1CCC(c2nnc(C3CC3)s2)CC1 | -7% (inactive)

Row | SMILES | inhibition
25 | COCCNC(=O)NC[C@H]1CCCN1c1ccccc1 | 6% (inactive)
26 | CC1CCN(C(=O)Cn2c(-c3ccncc3)nc3ccccc32)CC1 | 4% (inactive)
27 | COc1ccccc1CNC(=O)CSc1nc2c(-c3ccccc3)c[nH]c2c(=O)n1C1CC1 | -8% (inactive)
28 | COc1cc(OC)c(OC)cc1/C=C1/C(=O)NC(=N)N1C | -14.1% (inactive)
29 | CC(=O)OCC1OC(Oc2ccc(C(=O)/C=C/c3ccccc3)cc2)C(OC(C)=O)C(OC(C)=O)C1OC(C)=O (stereo not drawn) | 5% (inactive)
30 | Cc1c(C(=O)O)cccc1-c1ccc(C=NNc2ccc(Br)cc2)o1 | 0.6% (inactive)
31 | NC(=O)c1ccccc1OCC#CCNS(=O)(=O)Cc1ccc(Cl)cc1 | -1% (inactive)
32 | O=C(CN1C(=O)COc2ccc(Cl)cc21)Nc1ccc(N2CCOCC2)cc1 | -6.86% (inactive)
33 | O=[N+]([O-])c1ccccc1Nc1ccc(O)cc1 | 46.7% (active)
34 | CC(C)(C)NC(=O)COC(=O)c1cc(Cl)ccc1[N+](=O)[O-] | 6.97% (inactive)
35 | CCCCOCCCn1c(NS(=O)(=O)c2ccc3ccccc3c2)c(S(=O)(=O)c2ccc(C)cc2)c2nc3ccccc3nc21 | 59.9% (active)
36 | CCOC(=O)c1ccc(NC(=O)CSc2nnc(-c3cccs3)n2-n2cccc2)cc1 | 0% (inactive)
37 | Cc1c(N)nc(-c2ccccn2)nc1Cl | 47.3% (inactive)
38 | COc1cc(C(CCN2CCN(c3ccccc3)CC2)c2c(OC)cc(OC)c3ccc(=O)oc23)cc(OC)c1OC (stereo not drawn) | -0.54% (inactive)
39 | COC(=O)c1ccccc1NC(=O)c1snnc1C | -11% (inactive)
40 | O=C(NCc1ccc2c(c1)OCO2)C(=O)NC[C@H](O)c1cccc2ccccc12 | -1% (inactive)
41 | Cc1cnc2n(c1=O)C[C@H](C(=O)Nc1ccc(OC(F)(F)F)cc1)CS2 | -1% (inactive)
42 | CCc1ccc(S(=O)(=O)NN=Cc2ccc3c(c2)OCO3)cc1 | -15.4% (inactive)
43 | S=c1[nH]nc(COc2ccccc2)o1 | -8% (inactive)
44 | Cc1nc2ccccc2c(=O)n1-c1ccc(F)c(NC(=O)c2ccccc2Cl)c1 | 3% (inactive)
45 | CN(C)[C@@H](CNC(=O)C(=O)Nc1ccc(F)c(Cl)c1)c1ccco1 | -17% (inactive)
46 | COc1ccc(Cn2c(CO)cnc2SCC(=O)Nc2cccc3ccccc23)cc1 | 41% (active)
47 | COc1ccc2nc(N(CCN(C)C)C(=O)c3ccc(S(=O)(=O)N4CCCc5ccccc54)cc3)sc2c1 | 41% (active)
48 | CCOc1ccccc1C(=O)N1CCN(c2ccc(-c3ccccn3)nn2)CC1 | 100% (active)

Row | SMILES | inhibition
49 | O=C(Nc1ccccc1-c1ccc(=O)[nH]n1)c1ccncc1 | -12% (inactive)
50 | Cc1ccc(Nc2nc(-c3ccccn3)cs2)cc1C | 108% (active)
51 | COc1ccc(NC(=O)Cn2ncn3nc(-c4ccc(F)cc4)cc3c2=O)cc1Cl | 6% (inactive)
52 | CC(C)CCN1C(=O)C(C)(C)COc2cc(NC(=O)CN3C(=O)c4ccccc4C3=O)ccc21 | -6% (inactive)
53 | Cc1cc([N+](=O)[O-])c(NC2CCCCC2)c([N+](=O)[O-])c1 | 80.5% (active)
54 | COc1ccc2c(c1)C(C)=CC(C)(C)N2C(=O)Nc1ccccc1 | 38.4% (active)
55 | Cc1ccc(NC(=O)Cc2csc(SCC(=O)c3ccc4c(c3)OCO4)n2)cc1F | 0% (inactive)
56 | COc1ccc(C(=O)C=C(C)NCc2ccc3c(c2)OCO3)cc1 | 12.8% (inactive)
57 | Cc1cccc(-n2cnc(C(=O)Nc3cccnc3)c2)n1 | -12.9% (inactive)
58 | CCCNS(=O)(=O)c1ccc2c(c1)CCCN2C(C)=O | -6.74% (inactive)
59 | CCCN1CCCc2cc(CCNS(=O)(=O)c3ccc(NC(C)=O)cc3)ccc21 | 85% (active)
60 | COc1cc(OC)cc(-c2noc(-c3cc(-c4cc(C)ccc4C)n[nH]3)n2)c1 | -13% (inactive)
61 | O=C(O)C(NC(=O)c1ccc(Cl)cc1)=C(Cl)Cl | -6% (inactive)
62 | Cc1cc(NC(=O)COC(=O)COc2ccc(Cl)cc2C)c([N+](=O)[O-])cc1C | 10.3% (inactive)
63 | COc1ccccc1C(CNC(=O)c1ccc2c(c1)OCO2)OC (stereo not drawn) | -10% (inactive)
64 | CCCN1CCCc2cc(CCNC(=O)C(=O)Nc3ccc(OC(F)(F)F)cc3)ccc21 | -6% (inactive)
65 | O=C(Cc1ccc(F)cc1)NCC1(c2ccsc2)CCCC1 | -6% (inactive)
66 | CN1C(=O)C(C)(C)COc2ccc(NC(=O)c3ccc(Cl)cc3)cc21 | 18% (inactive)
67 | Cc1ccc(NC(=O)COC(=O)CCc2nc3ccccc3n2-c2ccccc2)c(C)c1 | 4.81% (inactive)
68 | CCOC(=O)c1c(C)n(-c2ccc(C)cc2)c2ccc(OCC(O)Cn3ccnc3)cc12 (stereo not drawn) | 83% (active) and 46% (active)
69 | COC(=O)N1CCc2c(sc(NC(=O)c3cccc(N4C(=O)CCC4=O)c3)c2C#N)C1 | -11% (inactive)
70 | O=C(COC(=O)c1cccc(I)c1)c1ccc(-n2nncc2-c2ccccc2)cc1 | -4% (inactive)
71 | CC(C)n1cnc2c(NCc3ccccc3)cc(OCC3CCN(C)CC3)cc21 | 53.1% (active)
72 | CC(=O)c1c(C)n(-c2ccc(N(C)C)cc2)c2ccc(OCC(N)=O)cc12 | -18.2% (inactive)

Row | SMILES | inhibition
73 | COc1ccccc1NC(=O)CC(C)=NNC(=O)c1ccccn1 | -3.2% (inactive)
74 | CCOC(=O)c1ccc(NC(=O)c2cc(=O)[nH]cn2)cc1 | -18% (inactive)
75 | O=C(c1ccc(S(=O)(=O)N2CCCCC2)cc1)N(c1cccc(Cl)c1)C1C=CS(=O)(=O)C1 (stereo not drawn) | -8% (inactive)
76 | Cc1cc2ncc(NC(=O)NCCOc3ccccc3)cn2n1 | -12% (inactive)
77 | Cc1ccc(-c2cc3c(=O)n(CC(=O)Nc4ccc5c(c4)OCO5)ncn3n2)cc1C | -17% (inactive)
78 | O=C(OCC(=O)N1CCc2ccccc21)c1ccc([N+](=O)[O-])cc1 | -10.4% (inactive)
79 | O=C(NCC(O)(c1ccccc1)C(F)(F)F)C(=O)Nc1ccccc1 (stereo not drawn) | -3% (inactive)
80 | Cn1ccnc1S(=O)(=O)C1CCN(C(=O)c2ccc3nsnc3c2)CC1 | -12% (inactive)
81 | Cc1cc(=O)[nH]c(-n2nc(C)c(CCC(=O)Nc3ccc(Cl)cc3)c2C)n1 | -4% (inactive)
82 | O=C1COc2ccc(C(=O)COC(=O)c3ccccc3Cl)cc2N1 | -1.39% (inactive)
83 | COc1ccc(-c2noc(CN3N=NC4C(=O)N(c5ccc(C)c(F)c5)C(=O)C43)n2)c(OC)c1 (stereo not drawn) | 6% (inactive)
84 | CN(C)CCN(C(=O)CCOc1ccccc1)c1nc2cc3c(cc2s1)OCO3 | 7% (inactive)
85 | O=C(c1ccc(-n2cccc2)cc1)N1CCC[C@H](Cc2nc(-c3ccsc3)no2)C1 | 31% (active)
86 | COC(=O)c1c(NC(=O)c2cc(C)no2)sc2c1CCCC2 | 0% (inactive)
87 | Cc1ccc2c(CC(=O)NCc3ccccc3Cl)cc(=O)oc2c1 | -3% (inactive)
88 | O=C(CCN1C(=O)C2C3C=CC(C3)C2C1=O)Nc1ccccc1F (stereo not drawn) | -14.1% (inactive)
89 | O=C(NCCCc1ccccc1)C(=O)NCC1OCCN1S(=O)(=O)c1ccccc1 (stereo not drawn) | -3.21% (inactive)
90 | NS(=O)(=O)c1ccc(CCNC(=O)C(=O)Nc2nc3ccccc3s2)cc1 | -20% (inactive)
91 | CCCN1CCCc2cc(CCNS(=O)(=O)Cc3cccc(C)c3)ccc21 | 73% (active)
92 | CSc1ccccc1C(=O)Nc1nnc(-c2cc(C)nn2C)o1 | 6% (inactive) and 0% (inactive)
93 | CCC(=O)Nc1c(C)nc2scc(C)n2c1=O | 13% (inactive)

— PubChem BioAssay AID1272365 (Small Molecule Screening Facility, UW Madison, 2018)
